Data as given in ChEMBL document CHEMBL4513216, “Probing the Open Global Health Chemical Diversity Library for Multistage-Active Starting Points for Next-Generation Antimalarials” (ACS Infect Dis, 2020).
In all, about 69,000 compounds went through this assay and about 8,600 (12%) showed an effect of 50% or more. The full list was thinned out, with strong results kept by preference.

tested on: Plasmodium berghei; assay: Screen against P. berghei liver stage (PbLuc), transformed with Luciferase, at 10uM; assay type: functional, HepG2; details: tested at 10 uM

| Compound | INHIBITION |
| --- | --- |
| NC(=O)CN1CC[C@@]2(O)CCCC[C@H]2[C@@H]1c1ccc2c(c1)OCO2 | 17.6% |
| COc1ccc(-c2nc3c([nH]2)CCNC3)c(OC)c1OC | 28.7% |
| CC(NC(=O)C1=NN(C)C(=O)CC1)c1ccccc1Cl (stereo not given) | 35.4% |
| Cc1ccc(CN(C)C(=O)c2cnsn2)cc1 | 65.2% |
| COC(=O)NCC(=O)NCc1nn(-c2ccccc2)c2c1CCC2 | 24.75% |
| CC(NCC(=O)N1CCc2sccc2C1)c1ccccc1F (stereo not given) | 14.9% |
| O=C(C1CCOCC1)N1C[C@@H]2[C@@H](C1)OCC(=O)N2Cc1ccncc1 | -46.5% |
| CNC(=O)C1CC2(CCN(C(=O)c3csnn3)CC2)c2ccccc21 (stereo not given) | 51.3% |
| CN(C)CCN1C[C@@H]2CN(C(=O)c3ccsc3)C[C@@H]2C1=O | 3.47% |
| Cc1ccc(C(=O)N2CCC3(CC2)NC(=O)CC3c2ccccc2)cn1 (stereo not given) | -16.2% |
| O=C1NCCN(C(=O)c2cn3ccsc3n2)C1Cc1ccccc1 (stereo not given) | 54.5% |
| Cc1noc(-c2cccnc2N2CCN(c3cnn(C)c3)CC2)n1 | -26.8% |
| CCOc1ccc(-c2nc(C(=O)NCC3CCOC3)cs2)cc1 (stereo not given) | -16% |
| CCC(CNC(=O)c1ccc(F)cc1F)N1CCc2ccccc2C1 (stereo not given) | 64.3% |
| CCOC(=O)COc1ccc(C(C)=O)c(O)c1 | 38.2% |
| CN(Cc1ccccc1)c1ncccc1CNC1CCCC1 | 20.4% |
| Cc1n[nH]cc1CNC(=O)[C@H]1CCCCN1C(=O)OC(C)(C)C | 34.1% |
| CCc1c(C)nc(C2CCCN2C(=O)c2cc(C)no2)nc1O (stereo not given) | 30.4% |

| Compound | INHIBITION |
| --- | --- |
| CC1CN(Cc2cc(C#N)ccc2F)CCN1Cc1nccn1C (stereo not given) | 22.95% |
| Cc1cc(C2CCN(S(=O)(=O)N(C)C)CC2)ccn1 | 9.05% |
| Cc1csc([C@H]2C[C@H]3CN(Cc4cc(C)on4)CC[C@@H]3O2)n1 | 46.6% |
| CN(Cc1nccn1CC(F)(F)F)C(=O)c1cccc(C#N)c1 | 41.1% |
| O=c1[nH]c(NCCO)nc2c1C1(CCCC1)Cc1ccccc1-2 | 62.3% |
| COc1ncccc1CNC(=O)c1cc(C)on1 | -41.1% |
| COc1cc(OC)cc(C(=O)NCC(c2cccn2C)N2CCCC2)c1 (stereo not given) | 28.4% |
| Cc1cccnc1NC(=O)C1CCCN1Cc1ccccc1 (stereo not given) | -10.4% |
| O=C(Cc1ccc(F)cc1)NCCNc1cc(N2CCCC2)ncn1 | 31.7% |
| Cc1cc(C)n(CC(C)NCc2cnc3c(C)cccn23)n1 (stereo not given) | 60.4% |
| O=C(CNc1cc(F)ccc1OCC1CCCO1)N1CCOCC1 (stereo not given) | 19.5% |
| CCn1cncc1CN(Cc1ccc(OC)cc1OC)CC1CCCO1 (stereo not given) | 41.2% |
| Nc1cc(-c2c[nH]nc2C2CCN(C(=O)C3CCCC3)C2)ccn1 (stereo not given) | 31.75% |
| CCc1nc2n(n1)CC(NCc1nnc(C(C)C)o1)CC2 (stereo not given) | 60.2% |
| CN(CCc1ccccn1)CCc1nccs1 | 40.9% |
| c1ccc(CN2CCc3ncnc(N4CCCC4)c3CC2)nc1 | 46.7% |
| c1cnn(CC2CCCN2Cc2ccc(-n3cccn3)cc2)c1 (stereo not given) | 41.2% |
